Experimental findings from PubChem BioAssay AID411 (National Center for Advancing Translational Sciences (NCATS), 2006) are described below.

Molecules are shown by their SMILES. Out of some 72,000 compounds screened, about 1,600 (2.2%) were called active. The full list was thinned out, with actives kept by preference. Unmarked numbers belong to inactive results. The call rests on the fitted dose curve; in most records, active means well fitted inhibition curve with a large enough effect; inconclusive means small, poorly fitted or top-dose-only effect; inactive means flat fitted curve, though single readings scatter.
On the % scale 0 is the no-effect control and ±100 the full control effect; potency means the concentration at half of the fitted maximal effect.

Luciferin 4-monooxygenase (Photinus pyralis), sequence (P08659 whole entry, looked up): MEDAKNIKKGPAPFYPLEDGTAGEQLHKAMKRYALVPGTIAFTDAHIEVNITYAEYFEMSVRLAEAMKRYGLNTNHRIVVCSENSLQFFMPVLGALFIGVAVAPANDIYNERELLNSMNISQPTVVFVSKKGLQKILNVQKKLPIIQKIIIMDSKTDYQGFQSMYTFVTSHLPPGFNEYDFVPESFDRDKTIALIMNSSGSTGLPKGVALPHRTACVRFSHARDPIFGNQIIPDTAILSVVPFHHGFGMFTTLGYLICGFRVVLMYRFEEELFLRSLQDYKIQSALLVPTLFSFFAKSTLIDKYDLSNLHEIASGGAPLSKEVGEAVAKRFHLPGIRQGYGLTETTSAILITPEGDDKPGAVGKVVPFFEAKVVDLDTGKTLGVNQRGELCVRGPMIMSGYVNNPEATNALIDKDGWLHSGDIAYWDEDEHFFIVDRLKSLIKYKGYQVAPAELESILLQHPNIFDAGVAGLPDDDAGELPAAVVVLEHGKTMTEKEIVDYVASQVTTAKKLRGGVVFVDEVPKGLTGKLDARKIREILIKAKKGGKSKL

The assay concerns the target Luciferin 4-monooxygenase (Photinus pyralis) (UniProt P08659). As to the kind of experiment: qHTS Assay for Inhibitors of Firefly Luciferase. Further: nearly all actives have a fitted effect of over 40% in size. As to conditions: purified firefly luciferase, luminescence, 8 min; series mostly up to 57.1 µM; activity change, negative = inhibition: at the top concentration. The protocol: To aid in the interpretation of high-throughput screening (HTS) results derived from luciferase-based assays, we used quantitative HTS, an approach that defines the concentration-response behavior of each library sample, to profile the ATP-dependent luciferase from Photinus pyralis against more than 72 000 samples. Luciferase (PKLight, Cambrex Corporation) was assayed for its ability to generate light using ATP and luciferin as substrates. The ATP concentration in the assay (10 uM) was within the linear range of enzyme activity for the assay conditions used. See following reference for further details: [1] Auld DS, Southall NT, Jadhav A, Johnson RL, Diller DJ, Simeonov A, Austin CP, Inglese J. Characterization of chemical libraries for luciferase inhibitory activity. J Med Chem. 2008 Apr 24;51(8):2372-86. Auld DS, Zhang YQ, Southall NT, Rai G, Landsman M, Maclure J, Langevin D, Thomas CJ, Austin CP, Inglese J. A Basis for Reduced Chemical Library Inhibition of Firefly Luciferase Obtained from Directed Evolution. J. Med. Chem., 2009, 52 (5), pp 1450#1458 [3] Auld DS, Thorne N, Nguyen DT, Inglese J. A specific mechanism for nonspecific activation in reporter-gene assays. ACS Chem Biol. 2008 Aug 15;3(8):463-70. Auld DS, Thorne N, Maguire WF, Inglese J. Mechanism of PTC124 activity in cell-based luciferase assays of nonsense codon suppression. Proc Natl Acad Sci U S A. 2009 Mar 3;106(9):3585-90. Inglese J, Auld DS, Jadhav A, Johnson RL, Simeonov A, Yasgar A, Zheng W, Austin CP. Quantitative high-throughput screening: a titration-based approach that efficiently identifies biological activities in large chemical libraries. Proc Natl Acad Sci U S A. 2006 Aug 1;103(31):11473-8.
Four uL of substrate mix (final concentration, 50 mM imidazole pH 7.2, 50 mM KCl, 7 mM MgCl2, 10 uM ATP, 0.01% Tween 20, 0.05% BSA) was dispensed into white 1536 well plates. Twenty-three nL of compound was delivered by a pin tool and 2 uL of luciferase detector mix (PKLight, Cambrex) was added. Following 8-minute incubation at ambient temperature, luminescence was measured by a ViewLux (Perkin Elmer) at 5 seconds exposure/plate.
(In general: qHTS replaces the single test concentration by a dilution series.)
Regarding `C/C(=C\C(=O)c1cccnc1)Nc1ccc(C)c(C)c1`, the Potency is 12.6 µM (active).

As to `COc1ccc2occ(C(=O)c3ccc(N=C(C)N(C)C)cc3)c2c1`, the “activity change, negative = inhibition” value was -12.2%.

Consider `N#Cc1c2c(c(-c3ccccc3)[nH]c1=O)CCCC2`, for which the “activity change, negative = inhibition” value is 1.63% [at 25.5 µM].

For `O=C(CCN1C(=O)c2ccncc2C1=O)Nc1ccc2c(c1)OCCO2`, the “activity change, negative = inhibition” value was -1.7%.

Turning to `O=C(COc1ccc2oc3c(c2c1)CCCC3)Nc1ccccn1`, the “activity change, negative = inhibition” value was -13%.

Take `CCOC(=O)c1cc(NC(=O)c2cccnc2)cc(C(=O)OCC)c1`: the “activity change, negative = inhibition” value is -0.799%.

With `Cc1ccc(OCC(=O)Nc2ccc(-c3nc4ncccc4o3)cc2)cc1`, the “activity change, negative = inhibition” value is -5.29%.

With `c1ccc(-n2ncc3c(N4CCCC4)ncnc32)cc1`, the Potency was 5.01 µM (active).

In the case of `CCc1ccccc1NC1c2ccccc2C(=O)N1c1cccnc1` (stereo unspecified), the “activity change, negative = inhibition” value is 4.17%.

As to `CCc1ccc2oc(-c3ccc(N)cc3)nc2c1`, the Potency was 2 µM (active).

As to `CCc1ccccc1N(CC(=O)N1CCN(c2ccccc2F)CC1)S(C)(=O)=O`, the “activity change, negative = inhibition” value is 1.6%.

For `CC(=O)N1CCC2(CCCN(Cc3ccc(C#N)cc3)C2)CC1`, the activity change, negative = inhibition is 0.0675% [at 11.4 µM].

For `COc1ccc(NC(=O)c2c(C)oc3c2CCCC3)cc1`, the “activity change, negative = inhibition” value is -2.79%.

With `COc1cccc(-c2nc3cc(C)ccc3o2)c1`, the Potency was 3.98 µM (active).

`CC(=O)c1cccc(NC(=O)c2ccncc2)c1`: the “activity change, negative = inhibition” value was -0.13%.

For `COc1ccc(OCc2cccc(C(=O)N3CCCC3)c2)cc1`, the Potency is 25.1 µM (active).

Consider `COC(=O)c1cc(NC2c3ccccc3C(=O)N2c2ccc(Cl)cn2)cc(C(=O)OC)c1` (stereo unspecified), for which the Potency was 7.94 µM (active).

For `O=C1C=C(NCCNc2c(F)c(F)c(CO)c(F)c2F)CCC1`, the activity change, negative = inhibition was -5.44% [at 25.5 µM].

With `Fc1cc(F)c2nc(N3CCOCC3)sc2c1`, the “activity change, negative = inhibition” value is -2.74%.

Consider `CCOc1ccc(NC(=O)CSc2nc3c(c(=O)n2-c2ccccc2OC)SCC3)cc1`, for which the “activity change, negative = inhibition” value is 2.17%.

Take `COc1ccc(C(=O)N2CCC[C@@]3(CCN(C(=O)NC(C)C)C3)C2)cc1`: the activity change, negative = inhibition was -0.0908% [at 11.4 µM].

On to `CN1CCc2[nH]nc(-c3n[nH]c4c3CN(C)CC4)c2C1`, for which the “activity change, negative = inhibition” value is 2.79% [at 11.4 µM].

For the compound `CS(=O)(=O)N1CCC2(CC1)CN(Cc1cc(C(F)(F)F)cc(C(F)(F)F)c1)C2`, the activity change, negative = inhibition was -0.965% [at 11.4 µM].

In the case of `COc1cc2c(cc1OC)C(c1ccncc1)CC(=O)N2` (stereo unspecified), the “activity change, negative = inhibition” value is 0.391%.

As for `CCCCn1c(CN2CCN(CCO)CC2)nc2ccccc21`, the “activity change, negative = inhibition” value is 3.37%.

With `COc1ccc(Oc2ncc3nc(-c4ccc(F)cc4)c(=O)n(C)c3n2)cc1`, the activity change, negative = inhibition is 0.178% [at 11.4 µM].

Consider `N[C@H](C(=O)O)c1ccc(C(=O)O)c(O)c1`, for which the “activity change, negative = inhibition” value was 0.32%.

Take `CCn1nnc(NC(=O)c2c(OC)cccc2OC)n1`: the “activity change, negative = inhibition” value is 1.07%.

As to `O=C(NCc1ccco1)c1sc2cccc(F)c2c1Cl`, the “activity change, negative = inhibition” value was -3.25%.

In the case of `CCCOc1ccc(/C(O)=C2/C(=O)C(=O)N(CCN(C)C)C2c2ccc(OC)c(OC)c2)cc1` (stereo unspecified), the activity change, negative = inhibition is 2.31% [at 25.5 µM].

Consider `CCc1ccc(-c2nnn(Cc3nn[nH]n3)n2)cc1`, for which the “activity change, negative = inhibition” value was -3.49%.

As to `Cc1ccc(-c2noc(CCC(N)=O)n2)cc1`, the “activity change, negative = inhibition” value is -1.58%.

For the compound `Cc1ccc(C(=O)NCC2CCCO2)o1` (stereo unspecified), the “activity change, negative = inhibition” value is 1.19%.

In the case of `O=C(Nc1cnccn1)c1cccnc1`, the “activity change, negative = inhibition” value is 0.489%.

In the case of `CCOc1ccc(C(=O)Nc2ccncc2)cc1`, the “activity change, negative = inhibition” value is -24.2%.

Consider `O=C(OCCO)c1cc(Cl)c(C(=O)OCCO)cc1Cl`, for which the “activity change, negative = inhibition” value was 2.17%.

With `CCOC(=O)CCc1c(C)c(C#N)c2[nH]c3ccccc3n2c1=O`, the activity change, negative = inhibition was -1.12% [at 25.5 µM].

With `c1ccc(-n2ncc(-c3nn[nH]n3)n2)cc1`, the “activity change, negative = inhibition” value is -2.16%.

On to `CCOC(=O)CCc1c(C)c2ccc(OCc3nn[nH]n3)c(C)c2oc1=O`, for which the “activity change, negative = inhibition” value is -29.4%.

Regarding `Cc1cc(C(=O)COC(=O)CCCN2C(=O)c3ccccc3C2=O)c(C)n1C`, the “activity change, negative = inhibition” value is -25.1%.

For the compound `CC(=O)c1c(C)[nH]c(C(=O)NCCCN2CCCC2)c1C`, the “activity change, negative = inhibition” value is -0.766%.

On to `CSc1nnc2c(n1)OC(c1cn(C)c3ccccc13)N(C(C)=O)c1ccccc1-2` (stereo unspecified), for which the “activity change, negative = inhibition” value was 1.54%.

Take `CCCOC(=O)C1=C(C)NC2=C(C(=O)C(C(=O)OC)C(C)C2)C1c1ccc(N(C)C)cc1` (stereo unspecified): the “activity change, negative = inhibition” value is 3.23%.

With `O=C(c1csnn1)N1CCC[C@@]2(CCN(c3cccc(-c4ccccc4)c3)C2)C1`, the activity change, negative = inhibition is 0.28% [at 11.4 µM].

Consider `Cc1ccc(C(=O)Nc2ccc3c(c2)OCO3)cc1S(=O)(=O)N1CCCCC1`, for which the “activity change, negative = inhibition” value was -16.5%.

As to `C/C(=C\C(=O)c1ccccc1)Nc1cccc(O)c1`, the Potency is 7.94 µM (active).

On to `CCNC(=O)CCc1nc(-c2ccc(C(C)(C)C)cc2)no1`, for which the Potency is 5.01 µM (active).

Consider `CCC(CC)C(=O)Nc1cccc(C(=O)N2CCCC2)c1`, for which the “activity change, negative = inhibition” value was 0.159%.

For `Cc1ccnc(N2C(=O)c3ccccc3C2Nc2ccc3c(c2)OCCO3)c1` (stereo unspecified), the “activity change, negative = inhibition” value was -4.54%.

For `Cc1nnc(SCC(=O)N2CCc3ccccc32)n1-c1ccccc1`, the “activity change, negative = inhibition” value was 0.58%.

`Cc1cc2nc(-c3ccc(NC(=O)c4cccnc4)cc3)oc2cc1C`: the Potency is 12.6 µM (active).

As for `Cc1ccc(-c2noc(-c3ccccc3C(=O)NCC3CCCO3)n2)cc1` (stereo unspecified), the Potency was 12.6 µM (active).

As to `CCOC(=O)CSc1nnc(-c2cccc(Br)c2)o1`, the “activity change, negative = inhibition” value is 0.795%.

For the compound `COc1ccc(OCC(=O)N2CCN(C(=O)COc3ccccc3)CC2)cc1`, the “activity change, negative = inhibition” value is 1.46%.

For the compound `O=C1CC2(CCCCC2)Oc2ccc(OCC(=O)N3CCOCC3)cc21`, the “activity change, negative = inhibition” value is 0.0464%.

As to `O=c1c2c(nc3n1CCCCC3)sc1c(O)cccc12`, the Potency was 15.8 µM (active).
